We go through 52 substances from paper PMC12701074.

Holding throughout (test): cross-linking mass spectrometry
For one assay, the target named is PGK2 (UniProt P07205). As to conditions: SIA, in cells.
For a further assay, the target named is PSMC1 (UniProt P62191). As to conditions: in cells.
The target of a further assay is PSMD2 (UniProt Q13200). As to conditions: SBAP;SIA;SIAB, in cells.
Another assay concerns the target PHF5A (UniProt Q7RTV0). As to conditions: SIA, in cells.
The target in another assay is RANGAP1 (UniProt P46060). Conditions: SIAB, in cells.
For the next assay, the target named is PPIA (UniProt P62937). Conditions: SIA, in cells.
A further assay addresses PRKDC (UniProt P78527). Conditions: SIA, in cells.
Another assay addresses RHOT1 (UniProt Q8IXI2). As to conditions: SIA, in cells.
In another assay the target is MLLT10 (UniProt P55197). Conditions: SIA, in cells.
For the next assay, the target named is MT-ND3 (UniProt P03897). Conditions: SIA;SIAB, in cells.
The next assay deals with NR2E1 (UniProt Q9Y466). Conditions: SBAP, in cells.
A further assay has as its target NDUFA5 (UniProt Q16718). Conditions: SBAP;SIAB, in cells.
Another assay has as its target RFC3 (UniProt P40938). As to conditions: SIAB, in cells.
In a further assay the target is PKM (UniProt P14618). As to conditions: SBAP, in cells.
A further assay has as its target NAA15 (UniProt Q9BXJ9). Conditions: SBAP;SIAB, in cells.
In the next assay the target is PSMC3 (UniProt P17980). Conditions: SIAB, in cells.
Another assay has as its target PDIA3 (UniProt P30101). Conditions: SBAP, in cells.
The next assay deals with NCAPH (UniProt Q15003). Conditions: SBAP;SIAB, in cells.
The next assay addresses RPL14 (UniProt P50914). As to conditions: SIA, in cells.
Another assay deals with RPS11 (UniProt P62280). As to conditions: SIA, in cells.
For another assay, the target named is RPS3A (UniProt P61247). As to conditions: SIA, in cells.
For the next assay, the target named is RPS6 (UniProt P62753). Conditions: SIA, in cells.
The next assay concerns the target RPL18A (UniProt Q02543). As to conditions: SBAP, in cells.
The target in the next assay is RPL24 (UniProt P83731). Conditions: SIA, in cells.
A further assay concerns the target RPS16 (UniProt P62249). Conditions: SIA, in cells.
The target of a further assay is RPL32 (UniProt P62910). As to conditions: SBAP, in cells.
In a further assay the target is RPL36 (UniProt Q9Y3U8). As to conditions: SBAP;SIA, in cells.
Another assay has as its target RPL7A (UniProt P62424). Conditions: SIA, in cells.
For the next assay, the target named is RPS15A (UniProt P62244). As to conditions: SIA, in cells.
The next assay has as its target RPS2 (UniProt P15880). Conditions: SIA, in cells.
Another assay concerns the target RPS8 (UniProt P62241). As to conditions: SIA, in cells.
The next assay addresses RRP1B (UniProt Q14684). Conditions: SIA, in cells.
A further assay addresses RTRAF (UniProt Q9Y224). As to conditions: SIAB, in cells.
A further assay deals with SERBP1 (UniProt Q8NC51). Conditions: SIA, in cells.
A further assay concerns the target SF3A3 (UniProt Q12874). As to conditions: SIAB, in cells.
For another assay, the target named is SF3B5 (UniProt Q9BWJ5). As to conditions: in cells.
For the next assay, the target named is SFSWAP (UniProt Q12872). As to conditions: SBAP, in cells.
For a further assay, the target named is TRRAP (UniProt Q9Y4A5). Conditions: in cells.
The target in a further assay is SLC25A22 (UniProt Q9H936). As to conditions: SIAB, in cells.
The target of a further assay is SNRPD2 (UniProt P62316). Conditions: SBAP;SIAB, in cells.
For another assay, the target named is SNRPD3 (UniProt P62318). Conditions: SIA, in cells.
A further assay addresses SNX6 (UniProt Q9UNH7). As to conditions: SIA, in cells.
For the next assay, the target named is SPTBN1 (UniProt Q01082). As to conditions: SIA, in cells.
For the next assay, the target named is SRP68 (UniProt Q9UHB9). Conditions: SBAP, in cells.
A further assay deals with SRSF7 (UniProt Q16629). Conditions: SIA, in cells.
The target in a further assay is STK11IP (UniProt Q8N1F8). Conditions: SIA, in cells.
The next assay deals with SYNE2 (UniProt Q8WXH0). Conditions: SIAB, in cells.
The target of a further assay is TMPO (UniProt P42167). As to conditions: SIAB, in cells.
The target of a further assay is TPI1 (UniProt P60174). As to conditions: SIA, in cells.
The target of the next assay is TSNAX (UniProt Q99598). Conditions: SIA, in cells.
For the next assay, the target named is UBE2K (UniProt P61086). Conditions: SIAB, in cells.
The next assay deals with USP7 (UniProt Q93009). As to conditions: SIA, in cells.
The target of a further assay is VDAC2 (UniProt P45880). Conditions: SBAP;SIAB, in cells.
A further assay has as its target VIM (UniProt P08670). Conditions: in cells.
The target in another assay is XRCC5 (UniProt P13010). Conditions: in cells.
Another assay addresses YWHAZ (UniProt P63104). Conditions: SBAP, in cells.

PSMC2, P35998, sequence (P35998 whole entry): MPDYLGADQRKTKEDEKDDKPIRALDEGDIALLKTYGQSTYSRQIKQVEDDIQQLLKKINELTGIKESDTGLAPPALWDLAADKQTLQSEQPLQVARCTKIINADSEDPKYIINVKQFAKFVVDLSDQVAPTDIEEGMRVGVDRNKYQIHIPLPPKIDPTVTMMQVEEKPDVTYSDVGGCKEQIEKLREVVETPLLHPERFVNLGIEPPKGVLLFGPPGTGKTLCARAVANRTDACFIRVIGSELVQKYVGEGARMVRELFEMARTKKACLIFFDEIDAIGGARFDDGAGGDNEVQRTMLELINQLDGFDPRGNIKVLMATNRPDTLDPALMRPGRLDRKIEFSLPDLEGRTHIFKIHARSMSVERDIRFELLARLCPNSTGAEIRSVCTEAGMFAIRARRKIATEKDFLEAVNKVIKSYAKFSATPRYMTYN
TRRAP, sequence (Q9Y4A5 whole entry): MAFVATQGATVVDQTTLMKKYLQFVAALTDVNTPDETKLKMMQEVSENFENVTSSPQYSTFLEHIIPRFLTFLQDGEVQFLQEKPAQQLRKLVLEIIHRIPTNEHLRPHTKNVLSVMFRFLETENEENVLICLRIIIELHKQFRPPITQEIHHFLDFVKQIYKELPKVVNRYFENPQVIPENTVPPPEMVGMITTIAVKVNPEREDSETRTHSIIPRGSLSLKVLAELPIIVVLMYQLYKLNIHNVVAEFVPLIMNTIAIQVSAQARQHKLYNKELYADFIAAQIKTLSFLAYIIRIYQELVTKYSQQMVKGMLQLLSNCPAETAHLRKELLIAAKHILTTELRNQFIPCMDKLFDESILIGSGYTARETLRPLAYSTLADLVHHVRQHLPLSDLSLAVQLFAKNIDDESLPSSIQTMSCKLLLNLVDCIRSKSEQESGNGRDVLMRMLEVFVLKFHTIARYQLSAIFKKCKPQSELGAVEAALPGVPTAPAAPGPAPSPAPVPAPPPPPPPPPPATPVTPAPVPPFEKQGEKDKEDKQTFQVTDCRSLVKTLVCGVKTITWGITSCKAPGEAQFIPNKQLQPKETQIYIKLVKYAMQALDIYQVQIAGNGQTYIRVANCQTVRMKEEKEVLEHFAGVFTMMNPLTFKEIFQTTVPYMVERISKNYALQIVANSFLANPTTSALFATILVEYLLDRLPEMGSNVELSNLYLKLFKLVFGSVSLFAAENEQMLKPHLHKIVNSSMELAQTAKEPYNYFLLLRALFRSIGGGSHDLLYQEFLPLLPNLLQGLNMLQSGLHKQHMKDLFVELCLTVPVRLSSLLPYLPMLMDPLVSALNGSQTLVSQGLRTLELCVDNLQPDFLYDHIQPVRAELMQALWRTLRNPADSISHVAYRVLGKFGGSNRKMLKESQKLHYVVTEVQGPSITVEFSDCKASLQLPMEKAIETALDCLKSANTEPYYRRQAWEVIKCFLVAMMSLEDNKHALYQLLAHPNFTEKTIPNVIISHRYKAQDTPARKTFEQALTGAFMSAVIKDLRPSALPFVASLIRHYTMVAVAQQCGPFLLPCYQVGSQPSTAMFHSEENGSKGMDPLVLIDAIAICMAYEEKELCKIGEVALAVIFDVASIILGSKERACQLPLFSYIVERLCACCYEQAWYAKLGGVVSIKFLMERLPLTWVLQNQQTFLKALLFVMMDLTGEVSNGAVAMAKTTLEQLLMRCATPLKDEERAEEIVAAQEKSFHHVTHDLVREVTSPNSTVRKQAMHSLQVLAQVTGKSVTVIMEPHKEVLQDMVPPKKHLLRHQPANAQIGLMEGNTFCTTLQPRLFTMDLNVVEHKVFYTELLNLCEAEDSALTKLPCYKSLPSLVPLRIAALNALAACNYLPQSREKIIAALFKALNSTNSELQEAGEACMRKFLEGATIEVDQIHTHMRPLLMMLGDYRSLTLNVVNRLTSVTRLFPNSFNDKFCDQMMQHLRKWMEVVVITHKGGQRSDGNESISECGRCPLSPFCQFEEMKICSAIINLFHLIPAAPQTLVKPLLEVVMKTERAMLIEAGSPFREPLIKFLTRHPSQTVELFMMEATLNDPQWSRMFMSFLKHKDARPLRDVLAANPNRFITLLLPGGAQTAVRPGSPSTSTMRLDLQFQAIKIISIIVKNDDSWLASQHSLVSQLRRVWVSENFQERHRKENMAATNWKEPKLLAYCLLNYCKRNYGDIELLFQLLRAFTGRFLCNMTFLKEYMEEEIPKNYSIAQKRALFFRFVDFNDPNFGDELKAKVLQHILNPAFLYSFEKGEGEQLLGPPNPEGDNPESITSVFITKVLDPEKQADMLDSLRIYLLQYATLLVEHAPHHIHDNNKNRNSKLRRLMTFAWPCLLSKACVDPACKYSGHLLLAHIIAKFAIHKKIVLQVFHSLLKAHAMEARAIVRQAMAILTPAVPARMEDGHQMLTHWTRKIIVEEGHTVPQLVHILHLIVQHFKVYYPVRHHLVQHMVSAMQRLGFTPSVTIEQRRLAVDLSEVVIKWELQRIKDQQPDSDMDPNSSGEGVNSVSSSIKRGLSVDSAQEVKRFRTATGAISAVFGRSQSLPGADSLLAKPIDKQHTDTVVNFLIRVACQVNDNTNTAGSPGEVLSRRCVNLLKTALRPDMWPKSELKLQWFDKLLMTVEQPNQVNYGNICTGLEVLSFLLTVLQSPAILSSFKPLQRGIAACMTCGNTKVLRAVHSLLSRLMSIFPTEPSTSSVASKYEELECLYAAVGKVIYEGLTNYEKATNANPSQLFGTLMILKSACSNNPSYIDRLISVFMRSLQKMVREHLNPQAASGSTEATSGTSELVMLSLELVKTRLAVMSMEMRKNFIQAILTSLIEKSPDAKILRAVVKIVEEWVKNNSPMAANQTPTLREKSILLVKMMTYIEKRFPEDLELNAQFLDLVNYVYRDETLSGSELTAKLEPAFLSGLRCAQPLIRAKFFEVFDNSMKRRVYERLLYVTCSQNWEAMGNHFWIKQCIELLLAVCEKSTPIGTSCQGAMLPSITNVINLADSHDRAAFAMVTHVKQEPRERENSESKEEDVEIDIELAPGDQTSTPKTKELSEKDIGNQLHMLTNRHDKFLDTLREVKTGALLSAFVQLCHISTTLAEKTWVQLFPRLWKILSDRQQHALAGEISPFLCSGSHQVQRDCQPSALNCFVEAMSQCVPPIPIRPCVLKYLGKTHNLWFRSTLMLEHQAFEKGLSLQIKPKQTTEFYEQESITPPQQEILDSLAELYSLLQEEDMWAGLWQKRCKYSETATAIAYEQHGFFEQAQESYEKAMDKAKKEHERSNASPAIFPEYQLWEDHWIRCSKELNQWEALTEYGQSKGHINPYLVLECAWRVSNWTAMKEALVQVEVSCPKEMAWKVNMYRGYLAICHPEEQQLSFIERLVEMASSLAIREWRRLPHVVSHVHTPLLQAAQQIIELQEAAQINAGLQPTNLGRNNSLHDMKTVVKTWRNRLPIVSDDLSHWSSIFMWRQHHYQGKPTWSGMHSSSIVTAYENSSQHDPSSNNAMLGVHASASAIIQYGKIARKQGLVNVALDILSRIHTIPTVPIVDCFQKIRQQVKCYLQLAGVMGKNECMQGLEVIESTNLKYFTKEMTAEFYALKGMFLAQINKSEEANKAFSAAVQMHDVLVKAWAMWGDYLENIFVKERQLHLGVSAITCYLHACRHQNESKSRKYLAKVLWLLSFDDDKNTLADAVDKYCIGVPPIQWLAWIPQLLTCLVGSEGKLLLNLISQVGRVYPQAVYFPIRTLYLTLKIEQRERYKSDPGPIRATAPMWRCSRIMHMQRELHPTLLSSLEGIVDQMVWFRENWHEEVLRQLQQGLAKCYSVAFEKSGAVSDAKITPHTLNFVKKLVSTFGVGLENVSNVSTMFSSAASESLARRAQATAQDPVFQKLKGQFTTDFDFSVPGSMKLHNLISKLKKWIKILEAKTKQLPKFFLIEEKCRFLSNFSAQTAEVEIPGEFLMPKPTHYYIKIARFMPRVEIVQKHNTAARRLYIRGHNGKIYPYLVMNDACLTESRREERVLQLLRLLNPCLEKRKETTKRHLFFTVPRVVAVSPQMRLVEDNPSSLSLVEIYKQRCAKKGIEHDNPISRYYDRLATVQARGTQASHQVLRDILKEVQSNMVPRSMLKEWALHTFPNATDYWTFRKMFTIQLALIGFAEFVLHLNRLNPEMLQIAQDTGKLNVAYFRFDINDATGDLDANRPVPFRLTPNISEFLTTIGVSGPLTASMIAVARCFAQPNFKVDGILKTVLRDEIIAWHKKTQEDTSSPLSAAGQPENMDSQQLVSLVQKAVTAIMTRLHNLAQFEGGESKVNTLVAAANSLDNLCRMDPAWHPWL
XRCC6, P12956, sequence (P12956 whole entry): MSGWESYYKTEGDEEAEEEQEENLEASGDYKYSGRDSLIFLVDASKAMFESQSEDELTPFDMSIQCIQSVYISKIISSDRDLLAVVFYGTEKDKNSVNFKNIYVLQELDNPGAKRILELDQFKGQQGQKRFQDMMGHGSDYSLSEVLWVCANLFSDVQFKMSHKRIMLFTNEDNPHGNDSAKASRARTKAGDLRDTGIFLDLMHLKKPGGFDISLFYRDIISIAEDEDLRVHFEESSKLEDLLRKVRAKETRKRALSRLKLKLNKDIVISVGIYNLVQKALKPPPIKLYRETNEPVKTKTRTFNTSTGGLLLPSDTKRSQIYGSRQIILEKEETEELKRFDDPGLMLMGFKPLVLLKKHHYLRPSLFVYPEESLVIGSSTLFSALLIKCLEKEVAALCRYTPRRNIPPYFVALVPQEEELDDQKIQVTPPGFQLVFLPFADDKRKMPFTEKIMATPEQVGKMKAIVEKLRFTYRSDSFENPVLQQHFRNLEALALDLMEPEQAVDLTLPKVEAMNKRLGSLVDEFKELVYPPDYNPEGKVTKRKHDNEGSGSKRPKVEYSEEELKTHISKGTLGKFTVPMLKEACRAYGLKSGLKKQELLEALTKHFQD
PHF5A, Q7RTV0, sequence (Q7RTV0 whole entry): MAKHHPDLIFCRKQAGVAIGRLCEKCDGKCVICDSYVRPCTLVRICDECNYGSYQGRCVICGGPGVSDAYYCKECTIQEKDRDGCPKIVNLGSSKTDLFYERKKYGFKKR
SF3B5, sequence (Q9BWJ5 whole entry): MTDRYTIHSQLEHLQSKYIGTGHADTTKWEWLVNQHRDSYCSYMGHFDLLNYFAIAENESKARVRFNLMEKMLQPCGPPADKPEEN

Turning to PGK1, P00558, the cross-linked residues result in the assay with PGK2 is “C108 - K30”.
As for PSMC2, P35998, the cross-linked residues result is given as “K34 - C58” with PSMC1 (SBAP;SIA;SIAB), “K58 - C58” with PSMC1 (SIA) and “C236 - K350” with PSMD2.
On to SF3B1, O75533, for which the cross-linked residues result in the assay with PHF5A was “K554 - C49”.
ZNF8, P17098: the cross-linked residues entry with RANGAP1 is “K522 - C169”.
For the substance GTF2E1, P29083, in the assay with PPIA, the cross-linked residues result is “K53 - C115”.
Turning to CFL1, P23528, the cross-linked residues entry with PRKDC was “C139 - K3260”.
With CLTC, Q00610, the cross-linked residues result with RHOT1 is reported as “C436 - K107”.
As to RPL4, P36578, in the assay with MLLT10, the cross-linked residues entry was “K374 - C157”.
Regarding NDUFS7, O75251, the cross-linked residues result with MT-ND3 is reported as “K136 - C39”.
With YWHAG, P61981, in the assay with NR2E1, the cross-linked residues entry was “C112 - K53”.
Regarding NDUFA10, O95299, the cross-linked residues result in the assay with NDUFA5 is on record as “K277 - C17”.
For RFC4, P35249, the cross-linked residues result in the assay with RFC3 was “K255 - C32”.
For the substance AP3B1, O00203, the cross-linked residues entry with PKM was “K386 - C49”.
As for NAA10, P41227, the cross-linked residues entry in the assay with NAA15 is “K165 - C214”.
On to PSMD9, O00233, for which, in the assay with PSMC3, the cross-linked residues result was “C59 - K300”.
As for CALR, P27797, the cross-linked residues entry in the assay with PDIA3 is listed as “C105 - K129”.
As to SMC2, O95347, the cross-linked residues result in the assay with NCAPH is given as “C132 - K152”.
With H1-3, P16402, the cross-linked residues result with RPL14 is reported as “K169 - C42”; with RPS11, “K194 - C116”; with RPS3A, “K141 - C96”; with RPS6 it was “K169 - C12”.
Take APAF1, O14727: the cross-linked residues result with RPL18A is given as “K680 - C109”.
For NCL, P19338, the cross-linked residues result in the assay with RPL24 was “K220 - C36”; with RPS16, “K116 - C25”.
With ABCB1, P08183, the cross-linked residues entry with RPL32 is reported as “K285 - C96”.
As to SERBP1, Q8NC51, the cross-linked residues result with RPL36 is given as “C11 - K35”.
LRP5, O75197: the cross-linked residues result with RPL7A was “C1343 - K217”.
For the substance PSMD3, O43242, the cross-linked residues result in the assay with RPS15A is listed as “K315 - C30”; with RPS2 it was “K315 - C182”.
For AIFM1, O95831, in the assay with RPS16, the cross-linked residues entry was “K13 - C25”.
As for GPI, P06744, the cross-linked residues result with RPS2 is given as “K128 - C182”.
Take NVL, O15381: in the assay with RPS8, the cross-linked residues entry is “C448 - K157”.
For the substance NPM1, P06748, in the assay with RRP1B, the cross-linked residues result is “K32 - C583”.
With FAM98A, Q8NCA5, the cross-linked residues entry with RTRAF is on record as “K248 - C19”.
Turning to INF2, Q27J81, the cross-linked residues result with SERBP1 was “C650 - K52”.
For the substance SNRPA1, P09661, the cross-linked residues entry in the assay with SF3A3 is “K221 - C145”.
In the case of PHF5A, Q7RTV0, the cross-linked residues result with SF3B5 (SBAP;SIA) is reported as “C85 - K17”; with SF3B5 (SIA) it was “C11 - K17”.
As to FASN, P49327, the cross-linked residues result in the assay with SFSWAP is “C1881 - K654”; with TRRAP (SIA), “C2468 - K3285”.
Consider SLC25A5, P05141, for which the cross-linked residues entry with SLC25A22 was “K147 - C52”.
In the case of SNRNP70, P08621, in the assay with SNRPD2, the cross-linked residues entry is reported as “C39 - K88”.
RPL14, P50914: the cross-linked residues entry with SNRPD3 is “K209 - C20”.
SNX2, O60749: in the assay with SNX6, the cross-linked residues entry is given as “K487 - C264”.
On to ADD1, P35611, for which, in the assay with SPTBN1, the cross-linked residues result is “C525 - K227”.
On to SRP72, O76094, for which the cross-linked residues result in the assay with SRP68 was “K504 - C525”.
SRSF1, Q07955: the cross-linked residues result with SRSF7 is listed as “C148 - K24”.
S100A11, P31949: in the assay with STK11IP, the cross-linked residues result is “K36 - C827”.
For the substance PYGB, P11216, the cross-linked residues result with SYNE2 is reported as “K622 - C3664”.
For LMNA, P02545, the cross-linked residues entry in the assay with TMPO is reported as “K201 - C363”.
Turning to UTP20, O75691, the cross-linked residues entry with TPI1 is “K2042 - C127”.
For HMGB2, P26583, the cross-linked residues result with TRRAP (SBAP) is “K147 - C1727”.
As to TSN, Q15631, the cross-linked residues entry with TSNAX is reported as “C225 - K27”.
As for UBA1, P22314, the cross-linked residues result with UBE2K is “C1040 - K18”.
Turning to GMPS, P49915, the cross-linked residues result with USP7 is listed as “K478 - C315”.
As for VDAC1, P21796, in the assay with VDAC2, the cross-linked residues result was “K197 - C47”.
Regarding NEFL, P07196, the cross-linked residues result with VIM (SIA;SIAB) is “K267 - C328”; with VIM (SIAB) it was “K224 - C328”.
Turning to XRCC6, P12956, the cross-linked residues entry is recorded as “K331 - C296” in the assay with XRCC5 (SBAP) and “K287 - C296” with XRCC5 (SBAP;SIA).
Consider YWHAE, P62258, for which the cross-linked residues result with YWHAZ is on record as “K69 - C25”.
